# Data published in PubChem BioAssay (NCATS).
# Results filed as inconclusive are left out. A call without a number means that no potency is given here. Active and inactive are the calls of the source. Unless noted, calls follow the shape of the dose curve; as a rule, active = well fitted curve in the direction sought with a large enough effect; inconclusive = small, poorly fitted or top-dose-only effect, or another doubt; inactive = no such curve, though single readings can be large; an effect the other way counts as inactive or inconclusive.
# Legend:
# [1] = Cell Viability - BJ (AID 421; calls by dose curve;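 also: potency is read from the fitted curve at half-maximal effect; cells exposed to compound for 40 hours at 37 °C before readout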); conditions: BJ fibroblast viability, qHTS
# Outline: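 Normal human BJ foreskin fibroblasts, 1500/well in complete medium, treated 40 hr at 37 °C. Cellular ATP by CellTiter-Glo luminescence; normalized to DMSO and 100 uM tamoxifen, AC50 from Hill fit.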
# [2] = Cell Viability - Jurkat (AID 426;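 active = dose-dependent loss of cell ATP signal giving a full or clear fitted curve, ranked by lower potency value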; also: potency is read from the fitted curve at half-maximal effect); conditions: qHTS
# Outline: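 Cells of the human T-cell leukemia line Jurkat (E6-1) are seeded at 5000 per well, treated with compound across a concentration range for 40 hours at 37 °C, then lysed with CellTiter-Glo; luminescence reports ATP.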
# [3] = Cell Viability - Hek293 (AID 427;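 active = compounds whose dose-response curve shows a full or clear partial loss of cell viability, called from curve shape rather than a numeric limit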;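 also: potency is read from the fitted curve at half-maximal effect; cells exposed to compound for 40 hours at 37 °C before reading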); conditions: qHTS
# Outline: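 HEK293 cells in complete medium were exposed to compound for 40 hr at 37 °C, then cellular ATP was read by CellTiter-Glo luminescence. Data were normalized to DMSO (basal) and 100 uM tamoxifen (100% inhibition), and AC50 came from Hill fits.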
# [4] = Cell Viability - HepG2 (AID 433; calls by dose curve;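 also: potency is read from the fitted curve at half-maximal effect; potency for ATP loss meaning cytotoxicity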); conditions: qHTS
# Outline: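 Read-out is luciferase-based quantitation of cellular ATP as a measure of viable HepG2 cells after 40 h treatment at 37 °C. Signal decrease is scaled between DMSO-only and 100 uM tamoxifen controls, with AC50 fitted by the Hill equation.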
# [5] = Cell Viability - MRC5 (AID 434; calls by dose curve;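 also: potency is read from the fitted curve at half-maximal effect; potency reflects cytotoxicity seen as loss of intracellular ATP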); conditions: MRC5 lung fibroblast viability, qHTS
# Outline: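 ATP luminescence read-out (CellTiter-Glo, 20 min RT) after 40 hr, 37 °C compound exposure of 1500 MRC5 cells/well. Data normalized to DMSO (basal) and 100 uM tamoxifen (100% inhibition); AC50 from standard Hill equation.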
# [6] = Cell Viability - SK-N-SH (AID 435; calls by dose curve;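 also: potency is read from the fitted curve at half-maximal effect; compound exposure lasted 40 h at 37 °C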); conditions: SK-N-SH neuroblastoma cell viability qHTS
# Outline: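 Luminescent ATP signal served as the viability read-out after 40 hours of compound treatment of human neuroblastoma SK-N-SH cells. Concentration-response data, scaled between DMSO and 100 uM tamoxifen, gave AC50 values by standard Hill modeling.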
# [7] = Cell Viability - N2a (AID 540); also: nearly all actives have a fitted effect of over 45% in size
# Outline: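 Cytotoxicity was scored as loss of cellular ATP in N2a cells, a mouse neuroblastoma line. Compounds are applied in a qHTS concentration series for 40 hr at 37 °C.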
# [8] = Cell Viability - SH-SY5Y (AID 544); conditions: SH-SY5Y neuroblastoma cell viability; at 92.2 µM (top of the series); also: nearly all actives have a fitted effect of over 55% in size
# Outline: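 Cells were plated at 1500 per well and allowed 5 hr at 37 °C. Compounds were added across a concentration range and incubated 40 hr at 37 °C. CellTiter-Glo was added for 20 min at room temperature before luminescence reading.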
# [9] = Cell Viability - Renal Proximal Tubule (AID 545); also: nearly all actives have a fitted effect of over 40% in size
# Outline: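 Luminescent ATP signal (CellTiter-Glo) served as the viability read-out after 40 hr compound exposure of freshly isolated rat proximal tubule cells at 37 °C. Concentration-dependent ATP loss was fitted with the Hill equation to give AC50.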
# [10] = Cell Viability - Mesenchymal (AID 546);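 also: cells exposed to compound for 40 hours before reading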
# Outline: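 Human renal mesenchymal cells (glomerulus-derived), 1000 cells/well, 5 hr 37 °C pre-incubation; compound 40 hr, 37 °C; CellTiter-Glo, 20 min RT; luminescence; AC50 via Hill equation.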
# [11] = Cellular Toxicity (caspase-3) HepG2 (AID 654);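 also: cells exposed to compound for 16 hours before reading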
# Outline: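 Caspase 3/7 activation in HepG2 is measured as rising luminescence after a 16 hr treatment at 37 °C. Values are scaled between DMSO basal and 100 uM tamoxifen, and AC50 is fitted with the Hill equation.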
# [12] = Cellular Toxicity (caspase-3) Jurkat (AID 655);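 also: cells exposed to compound for 16 h at 37 °C before reading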
# Outline: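 5000 Jurkat cells/well; compound 16 hr, 37 °C; Caspase-Glo 3/7 added, 20 min RT; luminescence read. Norm: DMSO = 0%, tamoxifen 100 uM = 100%. AC50, Hill model.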
# [13] = Cellular Toxicity (caspase-3) HUV-EC-C (AID 656)
# Outline: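 qHTS; HUV-EC-C, 1000 cells/well; 5 hr settle, 16 hr cmpd, 37°C; Caspase-Glo 3/7, 20 min RT; luminescence. Norm: DMSO = 0%, tamoxifen 100 uM = 100%. Hill-fit AC50.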
# [14] = Cellular Toxicity (caspase-3) SHSY5Y (AID 657)
# Outline: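 qHTS, SH-SY5Y, 1500 cells/well, 5 h pre-incubation 37 °C; compound 16 h 37 °C; Caspase-Glo 3/7 1 h RT; luminescence. Norm.: DMSO = 0, 10 uM staurosporine = 100%. Hill fit → AC50.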
# [15] = Cellular Toxicity (caspase-3) BJ (AID 658)
# Outline: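 qHTS, BJ fibroblasts, 1000 cells/well; 5 hr preincubation, 16 hr compound, 37 °C; Caspase-Glo 3/7 reagent, 1 hr RT; luminescence. DMSO = 0%, 10 uM staurosporine = 100%. Hill-equation AC50.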
# [16] = Cellular Toxicity (caspase-3) MRC-5 (AID 659)
# Outline: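 MRC-5 fibroblasts, 1500/well; 16 h cpd, 37 °C; Caspase-Glo 3/7, 1 h RT; lumi read. Norm: DMSO = 0%, 10 uM staurosporine = 100%. Hill-fit AC50 from qHTS conc-response.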
# [17] = Cellular Toxicity (caspase-3) Mesangial (AID 660);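 also: combined caspase 3 and 7 activity read by Caspase-Glo luminescence; cells exposed to compound for 16 h before the caspase read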
# Outline: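 Seed cells derived from normal human renal glomeruli, incubate 5 h, add compounds across concentrations and incubate 16 h at 37 °C. Caspase 3/7 activation is then quantified by luciferase light, with AC50 derived by Hill modeling.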
# [18] = Cellular Toxicity (caspase-3) SK-N-SH (AID 661)
# Outline: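 Cells were seeded and incubated 5 hr at 37 °C, dosed with compound over a concentration range for 16 hr, then given Caspase-Glo 3/7 reagent for 1 hr at room temperature before luminescence reading.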
# [19] = Cellular Toxicity (caspase-3) H-4-II-E (AID 663);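 also: cells exposed to compound for 16 hr before readout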
# Outline: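 H-4-II-E rat hepatoma, 1500 cells/well, 5 hr settle at 37 °C; compound 16 hr, 37 °C, complete medium; Caspase-Glo 3/7, 20 min RT; luminescence. DMSO = 0%, 100 uM tamoxifen = 100%; Hill-equation AC50.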
# [20] = Cellular Toxicity (caspase-3) Hek293 (AID 664);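 also: cells exposed to compound for 16 h at 37 °C before readout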
# Outline: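 qHTS, HEK293 (human embryonic kidney), 16 h cpd exposure in complete medium. Caspase-3/7 activation = luminescence increase; normalized to DMSO/100 uM tamoxifen; Hill-fit AC50.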
# [21] = Cellular Toxicity (caspase-3) N2a (AID 665);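 also: compound exposure lasted 16 h at 37 °C before readout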
# Outline: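 Caspase-3/7 activation, measured as increased luminescence from aminoluciferin release, is quantified in mouse N2a cells exposed to compounds for 16 h. Values are normalized to DMSO and 10 uM staurosporine, with AC50 derived by Hill modelling.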
# [22] = Cellular Toxicity (caspase-3) NIH 3T3 (AID 666);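 also: caspase signal read after 16 h compound exposure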
# Outline: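 Cells were plated at 1000 per well and incubated 5 hr at 37°C, then compound was added for 16 hr. Caspase-Glo 3/7 reagent followed for 20 min at room temperature before luminescence was read.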
# [23] = Cellular Toxicity (caspase-3) Renal Proximal Tubule (AID 667);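 also: cells exposed to compound for 16 hours at 37 °C before detection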
# Outline: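 AC50 derived by standard Hill fit of concentration-response data, normalized between DMSO basal and 10 uM staurosporine as 100% stimulation. Cells: primary rat kidney proximal tubule, 16 h treatment at 37 °C.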
# [24] = MultiTox-Fluor Cytotoxicity Assay - LYMP1-001 - Dead Cells (AID 946)
# Outline: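 LYMP1-001 lymphoblastoid cells (2500/well) treated 16 h at 37 C. Dead-cell protease cleavage of bis-AAF-R110 read at Ex/Em 485/520. Normalized to DMSO and 15 uM tetraoctylammonium bromide; AC50 from Hill fits.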
# [25] = MultiTox-Fluor Cytotoxicity Assay - LYMP1-001 - Live Cells (AID 947)
# [26] = Cell Viability - LYMP1-002 - Assay at 16 hr (AID 948)
# Outline: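 Seed 2500 LYMP1-002 cells per well in complete medium and hold 5 hr at 37 C. Add compound across a concentration series and incubate 16 hr at 37 C. Add CellTiter-Glo, wait 30 min at room temperature, read luminescence.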
# [27] = MultiTox-Fluor Cytotoxicity Assay - LYMP1-002 - Live Cells (AID 955)
# Outline: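 Cells were seeded at 2500 per well and incubated 5 hr. Compounds were then added for 16 hr at 37 C, followed by MultiTox-Fluor reagent for 60 min at room temperature and fluorescence reading of viable-cell protease signal.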
# [28] = MultiTox-Fluor Cytotoxicity Assay - LYMP1-002 - Dead Cells (AID 960); also: nearly all actives have a fitted effect of over 60% in size
# Outline: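 Cells were plated, rested 5 hr, then treated with compound dilution series for 16 hr at 37 C. After adding substrate reagent and 60 min at room temperature, dead-cell protease fluorescence gave concentration-response curves fitted by the Hill equation.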
# [29] = MultiTox-Fluor Cytotoxicity Assay - LYMP1-003 - Dead Cells (AID 961); also: nearly all actives have a fitted effect of over 70% in size
# Outline: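 LYMP1-003 human lymphoblastoid cells (2500/well) exposed to compound 16 h at 37 C in complete medium; dead-cell protease read with bis-AAF-R110 fluorescence (Ex/Em 485/520) after 60 min at room temperature. Normalized to DMSO and 15 uM tetraoctylammonium bromide; AC50 from Hill fit.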
# [30] = MultiTox-Fluor Cytotoxicity Assay - LYMP1-003 - Live Cells (AID 962);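 also: cytotoxic hits lower the live-cell protease signal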
# Outline: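 Acute cytotoxicity is scored as a drop in live-cell protease activity in human lymphoblastoid LYMP1-003 cells after 16 hr compound exposure at 37 C. AC50 values come from Hill-equation modelling of concentration-response data.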
# [31] = Cell Viability - LYMP1-003 - Assay at 24 hr (AID 963)
# Outline: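 Cytotoxicity is scored as a concentration-dependent fall in ATP-linked luciferase signal in human lymphoblastoid LYMP1-003 cells treated 24 hr at 37 C in complete culture medium.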
# [32] = Cell Viability - LYMP2-003 (AID 965);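 also: cells exposed to compounds for 24 h before reading; nearly all actives have a fitted effect of over 50% in size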
# Outline: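 Seed 2500 lymphoblastoid cells/well; incubate 5 hr, 37 C; add compounds; incubate 24 hr, 37 C; add CellTiter-Glo, 30 min RT; read luminescence. AC50 from Hill fit.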
# [33] = Cell Viability - LYMP2-004 (AID 966); also: nearly all actives have a fitted effect of over 65% in size
# Outline: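 qHTS cytotoxicity: human lymphoblastoid line, 24 hr compound treatment, 37 C, complete medium. Viability read as cellular ATP via luciferase luminescence; tetraoctylammonium bromide served as positive control.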
# [34] = Cell Viability - LYMP2-005 (AID 967);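 also: cells exposed to compound for 24 h at 37 °C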
# Outline: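 Acute cytotoxicity is scored as a concentration-dependent drop in intracellular ATP in human lymphoblastoid LYMP2-005 cells after 24 h compound treatment. ATP is quantified by luciferase luminescence, and AC50 is derived by Hill-equation modelling.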
# [35] = Cell Viability - LYMP2-009 (AID 968);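 also: cells exposed to compound for 24 h at 37 °C; nearly all actives have a fitted effect of over 55% in size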
# [36] = Cell Viability - LYMP2-011 (AID 969); also: nearly all actives have a fitted effect of over 60% in size
# Outline: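 In this qHTS cytotoxicity format, compounds are tested across concentrations on human lymphoblastoid cells in complete medium for 24 hours at 37 C. Viability is taken as cellular ATP measured by luciferase luminescence.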
# [37] = Cell Viability - LYMP2-013 (AID 970);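 also: cells exposed to compound for 24 h at 37 °C; nearly all actives have a fitted effect of over 55% in size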
# Outline: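 Cytotoxicity is scored as a concentration-dependent drop in intracellular ATP in human lymphoblastoid cells after 24 hr compound exposure at 37 C. ATP is quantified by luciferase luminescence, and AC50 values come from Hill-equation modeling.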
# [38] = Cell Viability - LYMP2-015 (AID 971); also: nearly all actives have a fitted effect of over 55% in size
# Outline: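 Cells are seeded at 2500 per well and incubated 5 hr at 37 C. Compounds are added across a concentration series for 24 hr at 37 C. CellTiter-Glo is added, and luminescence is read after 30 min at room temperature.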
# [39] = Cell Viability - LYMP2-017 (AID 972); also: nearly all actives have a fitted effect of over 55% in size
# Outline: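 Cytotoxicity is scored as a concentration-dependent drop in cellular ATP in a human lymphoblastoid line after 24 hr treatment at 37 C. Values are AC50s from Hill-equation modelling.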
# [40] = Cell Viability - LYMP2-019 (AID 973)
# Outline: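 Cytotoxicity is scored as a concentration-dependent drop in cellular ATP after cells (2500/well) receive compound for 24 hr at 37 C. Tetraoctylammonium bromide serves as positive control.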
# [41] = Cell Viability - LYMP2-021 (AID 974)
# Outline: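 Loss of cellular ATP, measured with a luciferase-based CellTiter-Glo readout, serves as the toxicity signal in human lymphoblastoid cells treated for 24 hours at 37 C. Potency is reported as AC50 from a standard Hill model.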
smiles,measurement,setting,value
CO[C@H]1/C=C/O[C@@]2(C)Oc3c(C)c(O)c4c(O)c(c(/C=N/N5CCN(C)CC5)c(O)c4c3C2=O)NC(=O)/C(C)=C\C=C\[C@H](C)[C@H](O)[C@@H](C)[C@@H](O)[C@@H](C)[C@H](OC(C)=O)[C@@H]1C,Potency,[1],> 92 µM (inactive)
same,Potency,[2],> 92 µM (inactive)
same,Potency,[3],> 92 µM (inactive)
same,Potency,[4],> 92 µM (inactive)
same,Potency,[5],> 92 µM (inactive)
same,Potency,[6],> 92 µM (inactive)
same,outcome,[7],inactive
same,"viability change, negative = cytotoxic",[8],-92.1% (active)
same,outcome,[9],inactive
same,outcome,[10],inactive
same,outcome,[11],inactive
same,outcome,[12],inactive
same,outcome,[13],inactive
same,outcome,[14],inactive
same,outcome,[15],inactive
same,outcome,[16],inactive
same,outcome,[17],inactive
same,outcome,[18],inactive
same,outcome,[19],inactive
same,outcome,[20],inactive
same,outcome,[21],inactive
same,outcome,[22],inactive
same,outcome,[23],inactive
same,outcome,[24],inactive
same,outcome,[25],inactive
same,outcome,[26],inactive
same,outcome,[27],inactive
same,outcome,[28],inactive
same,outcome,[29],inactive
same,outcome,[30],inactive
same,outcome,[31],inactive
same,outcome,[32],inactive
same,outcome,[33],inactive
same,outcome,[34],inactive
same,outcome,[35],inactive
same,outcome,[36],inactive
same,outcome,[37],inactive
same,outcome,[38],inactive
same,outcome,[39],inactive
same,outcome,[40],inactive
same,outcome,[41],inactive
